What all share (conditions): modulator concentration 10 µM
Test [1] relates to RAW-Dual (murine macrophage reporter line). In words: NF-kB reporter (SEAP) activity fold change vs agonist alone; higher = enhanced NF-kB activity. The method, boiled down: (§1)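 RAW-Dual murine macrophage reporter cells were plated at 50 000 per well in 384-well plates, pin-transferred compound to 10 μM final, and pre-incubated for 1 hour at 37 °C before a PRR agonist was added and the cells incubated overnight. NF-κB activity was read from supernatant SEAP with QUANTI-Blue at 620 nm absorbance, and IRF activity from Lucia luciferase with QUANTI-Luc by luminescence. Each signal was expressed as fold change by dividing by the mean agonist-only control on the same plate. Two replicate plates were averaged, with errors obtained by propagation.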

Test [2] has the same test system. Kind of test: IRF reporter (Lucia luciferase) activity fold change vs agonist alone; higher = enhanced IRF activity. The method, boiled down:
as §1

Test [3] has the same test system. Kind of test: viability score (confluency relative to resting cells, overnight) (fraction); higher = more viable, active = viable (0.7 or more). The method, boiled down: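 Overnight exposure to 10 μM final compound was carried out on RAW-Dual macrophages in 384-well plates. IncuCyte software generated two confluency masks over all wells imaged with IncuCyte. The viability score gives confluency in relation to resting cells. A compound met the cutoff if each mask exceeded 70% of resting cells.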

[4] abbreviates: agonist: CpG ODN 1826 0.5 ug/mL.

Structures are written as SMILES. ± gives the standard deviation.

In the case of `COc1ccc(C=C(NC(=O)c2ccccc2)C(=O)NCCC(=O)OCc2ccccc2)cc1`, the NF-kB reporter in test [1] (setting [4]) turned out to be 0.996 ± 0.082; in test [1] (agonist: LPS 0.1 ug/mL), 1.04 ± 0.096; in test [1] (agonist: MPLA […]) it was 0.875 ± 0.073. Besides, the IRF reporter stood at 0.841 ± 0.024 in test [2] (agonist: 3'3'-cGAMP 10 ug/mL), 1.4 ± 0.14 in test [2] (agonist: LPS 0.1 ug/mL) and 1.11 ± 0.22 in test [2] (agonist: MPLA […]). Besides, in test [3], the viability score was 1.01 (active).
Regarding `CCCCNc1ccc(C(=O)OCCN(C)C)cc1.Cl`, the figures for the NF-kB reporter in test [1] (setting [4]), in test [1] (agonist: LPS 0.1 ug/mL) and in test [1] (agonist: MPLA […]) were 0.906 ± 0.12, 0.983 ± 0.31 and 0.987 ± 0.055, respectively. Further, the results for the IRF reporter in test [2] (agonist: 3'3'-cGAMP 10 ug/mL), in test [2] (agonist: LPS 0.1 ug/mL) and in test [2] (agonist: MPLA […]) were 0.824 ± 0.039, 1.15 ± 0.34 and 1.09 ± 0.086, respectively. Moreover, the viability score in test [3] was 1.01 (active).
Take `CN1CCN(S(=O)(=O)c2ccc(-c3ccc(S(=O)(=O)N4CCN(C)CC4)cc3)cc2)CC1`: the NF-kB reporter came to 0.865 ± 0.048 in test [1] (setting [4]), 1.06 ± 0.074 in test [1] (agonist: LPS 0.1 ug/mL) and 0.955 ± 0.06 in test [1] (agonist: MPLA […]). In addition, the IRF reporter was 1.04 ± 0.043 in test [2] (agonist: 3'3'-cGAMP 10 ug/mL), 1.45 ± 0.15 in test [2] (agonist: LPS 0.1 ug/mL) and 1.1 ± 0.098 in test [2] (agonist: MPLA […]). In test [3], the viability score is 0.999 (active).
In the case of `Nc1ccn([C@@H]2O[C@H](CO)[C@@H](O)[C@@H]2O)c(=O)n1`, the NF-kB reporter in test [1] (setting [4]) was determined as 1.36 ± 0.27; in test [1] (agonist: LPS 0.1 ug/mL), 1.38 ± 0.13; in test [1] (agonist: MPLA […]) it was 1.38 ± 0.19. The IRF reporter is 0.687 ± 0.025 in test [2] (agonist: 3'3'-cGAMP 10 ug/mL), 1.08 ± 0.16 in test [2] (agonist: LPS 0.1 ug/mL) and 1.14 ± 0.12 in test [2] (agonist: MPLA […]). The viability score in test [3] was 0.35 (inactive).
On to `O=C(Cc1ccc(NC(=O)c2ccc(OC(F)(F)F)cc2)cc1)NCC(F)(F)F`, for which the values for the NF-kB reporter in test [1] (setting [4]), in test [1] (agonist: LPS 0.1 ug/mL) and in test [1] (agonist: MPLA […]) were 1.22 ± 0.094, 1.04 ± 0.12 and 0.994 ± 0.031, respectively. Besides, the IRF reporter in test [2] (agonist: 3'3'-cGAMP 10 ug/mL) was determined as 0.984 ± 0.055; in test [2] (agonist: LPS 0.1 ug/mL), 1.03 ± 0.077; in test [2] (agonist: MPLA […]), 1.04 ± 0.18. Moreover, the viability score in test [3] is 0.999 (active).
For `COc1ccc(C=C(NC(=O)c2cc(OC)c(OC)c(OC)c2)C(=O)NC(C(=O)O)C(C)C)c(OC)c1` (stereo unspecified), the NF-kB reporter turned out to be 1.01 ± 0.091 in test [1] (setting [4]), 0.985 ± 0.055 in test [1] (agonist: LPS 0.1 ug/mL) and 0.934 ± 0.11 in test [1] (agonist: MPLA […]). The IRF reporter was found to be 0.908 ± 0.031 in test [2] (agonist: 3'3'-cGAMP 10 ug/mL), 1.23 ± 0.18 in test [2] (agonist: LPS 0.1 ug/mL) and 1.04 ± 0.29 in test [2] (agonist: MPLA […]). The viability score in test [3] is 1.02 (active).
Regarding `CC(C)(Oc1ccc(CCNC(=O)c2ccc(-c3ccc(Cl)cc3)o2)cc1)C(=O)O`, the values for the NF-kB reporter in test [1] (setting [4]), in test [1] (agonist: LPS 0.1 ug/mL) and in test [1] (agonist: MPLA […]) were 1.09 ± 0.087, 1.03 ± 0.078 and 0.976 ± 0.062, respectively. Further, the IRF reporter in test [2] (agonist: 3'3'-cGAMP 10 ug/mL) amounted to 0.942 ± 0.067; in test [2] (agonist: LPS 0.1 ug/mL), 1.39 ± 0.22; in test [2] (agonist: MPLA […]), 1.08 ± 0.1. Moreover, the viability score in test [3] is 1.01 (active).
Turning to `CCC(=O)Nc1ccc(N2CCOCC2)c(Cl)c1`, the NF-kB reporter in test [1] (setting [4]) worked out at 1.11 ± 0.12; in test [1] (agonist: LPS 0.1 ug/mL), 0.945 ± 0.087; in test [1] (agonist: MPLA […]) it was 1.03 ± 0.052. The IRF reporter in test [2] (agonist: 3'3'-cGAMP 10 ug/mL) came to 0.838 ± 0.095; in test [2] (agonist: LPS 0.1 ug/mL) it was 0.982 ± 0.054; in test [2] (agonist: MPLA […]), 1.01 ± 0.11. The viability score in test [3] is 0.996 (active).
With `CN(CCO)c1ccc2nonc2c1[N+](=O)[O-]`, the NF-kB reporter in test [1] (setting [4]) came to 1.39 ± 0.085; in test [1] (agonist: LPS 0.1 ug/mL) it was 1.18 ± 0.11; in test [1] (agonist: MPLA […]), 1.33 ± 0.087. In addition, the IRF reporter in test [2] (agonist: 3'3'-cGAMP 10 ug/mL) worked out at 0.886 ± 0.034; in test [2] (agonist: LPS 0.1 ug/mL) it was 1.28 ± 0.086; in test [2] (agonist: MPLA […]), 0.996 ± 0.088. Also, the viability score in test [3] is 1 (active).
As to `Cc1ccc(CN2C3=NCCCN3c3ccccc32)cc1.Cl`, the NF-kB reporter in test [1] (setting [4]) came out at 0.294 ± 0.047; in test [1] (agonist: LPS 0.1 ug/mL) it was 1.25 ± 0.13; in test [1] (agonist: MPLA […]) it was 1.32 ± 0.17. Moreover, the IRF reporter in test [2] (agonist: 3'3'-cGAMP 10 ug/mL) was found to be 0.881 ± 0.026; in test [2] (agonist: LPS 0.1 ug/mL), 1.27 ± 0.17; in test [2] (agonist: MPLA […]) it was 1.34 ± 0.2. Further, the viability score in test [3] was 0.999 (active).
Regarding `C#CCC(Cc1cnc2nc(N)nc(N)c2n1)c1ccc(C(=O)N[C@@H](CCC(=O)O)C(=O)O)cc1` (stereo partly specified), the values for the NF-kB reporter in test [1] (setting [4]), in test [1] (agonist: LPS 0.1 ug/mL) and in test [1] (agonist: MPLA […]) were 0.605 ± 0.045, 0.856 ± 0.14 and 0.778 ± 0.038, respectively. The IRF reporter in test [2] (agonist: 3'3'-cGAMP 10 ug/mL) came to 0.774 ± 0.18; in test [2] (agonist: LPS 0.1 ug/mL) it was 0.955 ± 0.032; in test [2] (agonist: MPLA […]) it was 0.911 ± 0.083. Further, the viability score in test [3] is 0.667 (inactive).
On to `COc1ccc(N(CC(=O)N2CCc3ccccc3C2)S(C)(=O)=O)c(OC)c1`, for which the NF-kB reporter was 1.04 ± 0.13 in test [1] (setting [4]), 1.09 ± 0.093 in test [1] (agonist: LPS 0.1 ug/mL) and 0.913 ± 0.057 in test [1] (agonist: MPLA […]). In addition, the IRF reporter in test [2] (agonist: 3'3'-cGAMP 10 ug/mL) came out at 0.992 ± 0.026; in test [2] (agonist: LPS 0.1 ug/mL), 1.49 ± 0.28; in test [2] (agonist: MPLA […]), 1.13 ± 0.089. In addition, the viability score in test [3] was 1.01 (active).
Regarding `COc1ccc(Cl)cc1C(=O)N1CCC(S(=O)(=O)c2nncn2C)CC1`, the results for the NF-kB reporter in test [1] (setting [4]), in test [1] (agonist: LPS 0.1 ug/mL) and in test [1] (agonist: MPLA […]) were 0.944 ± 0.051, 1.04 ± 0.11 and 0.858 ± 0.038, respectively. Besides, the IRF reporter in test [2] (agonist: 3'3'-cGAMP 10 ug/mL) was determined as 1 ± 0.052; in test [2] (agonist: LPS 0.1 ug/mL) it was 1.19 ± 0.085; in test [2] (agonist: MPLA […]), 1.11 ± 0.29. The viability score in test [3] was 0.994 (active).

For the origin of these results see the supplement of paper PMC10646978.
